# Data: publication PMC11006913
# Key:
# Assay in all cases: PBM; 200 nM protein, PBS
# Settings in all cases: dsDNA, one strand shown
# HOXB4 [1] = target: HOXB4 (Homo sapiens, UniProt P17483 148-234)
# CRX [2] = target: CRX (Homo sapiens, UniProt O43186 26-111)
# HOXA4 [3] = target: HOXA4 (Homo sapiens, UniProt Q00056 201-287, W262R)
# HOXA2 [4] = target: HOXA2 (Homo sapiens, UniProt O43364 129-215, R185T)
# HOXA4 [5] = target: HOXA4 (Homo sapiens, UniProt Q00056 201-287, R217L)
# HOXB4 [6] = target: HOXB4 (Homo sapiens, UniProt P17483 148-234, V174I)
# CRX [7] = target: CRX (Homo sapiens, UniProt O43186 26-111, E42D)
# HOXA2 [8] = target: HOXA2 (Homo sapiens, UniProt O43364 129-215, R185K)
# HOXA4 [9] = target: HOXA4 (Homo sapiens, UniProt Q00056 201-287)
# VAX1 [10] = target: VAX1 (Homo sapiens, UniProt Q5SQQ9 86-172)
# VAX1 [11] = target: VAX1 (Homo sapiens, UniProt Q5SQQ9 86-172, T142I)
# HOXA2 [12] = target: HOXA2 (Homo sapiens, UniProt O43364 129-215, Y150S)
# CRX [13] = target: CRX (Homo sapiens, UniProt O43186 26-111, R41L)
# HOXA4 [14] = target: HOXA4 (Homo sapiens, UniProt Q00056 201-287, W262F)
# HOXA2 [15] = target: HOXA2 (Homo sapiens, UniProt O43364 129-215)
# VAX1 [16] = target: VAX1 (Homo sapiens, UniProt Q5SQQ9 86-172, K157R)
# SHOX [17] = target: SHOX (Homo sapiens, UniProt O15266 103-189)
# ALX1 [18] = target: ALX1 (Homo sapiens, UniProt Q15699 118-204, L144V)
# SHOX [19] = target: SHOX (Homo sapiens, UniProt O15266 103-189, R173C)
# ALX1 [20] = target: ALX1 (Homo sapiens, UniProt Q15699 118-204, L144R)
# ALX1 [21] = target: ALX1 (Homo sapiens, UniProt Q15699 118-204)
# HESX1 [22] = target: HESX1 (Homo sapiens, UniProt Q9UBX0 95-180, R165K)
# HESX1 [23] = target: HESX1 (Homo sapiens, UniProt Q9UBX0 95-180)
# HESX1 [24] = target: HESX1 (Homo sapiens, UniProt Q9UBX0 95-180, P111T)
# HESX1 (Homo sapiens, UniProt Q9UBX0 95-180, P111T), sequence (Q9UBX0 95-180 P111T): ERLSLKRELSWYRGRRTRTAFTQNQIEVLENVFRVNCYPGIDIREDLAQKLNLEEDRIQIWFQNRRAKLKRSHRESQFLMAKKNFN
# HESX1 (Homo sapiens, UniProt Q9UBX0 95-180, R165K), sequence (Q9UBX0 95-180 R165K): as the sequence (Q9UBX0 95-180 P111T) above, with T17P, R71K counted along it
# HESX1 (Homo sapiens, UniProt Q9UBX0 95-180), sequence (Q9UBX0 95-180): as the sequence (Q9UBX0 95-180 P111T) above, with T17P counted along it
# HOXB4 (Homo sapiens, UniProt P17483 148-234), sequence (P17483 148-234): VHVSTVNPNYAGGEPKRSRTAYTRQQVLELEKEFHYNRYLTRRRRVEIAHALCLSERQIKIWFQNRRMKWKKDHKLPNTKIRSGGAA
# VAX1 (Homo sapiens, UniProt Q5SQQ9 86-172, T142I), sequence (Q5SQQ9 86-172 T142I): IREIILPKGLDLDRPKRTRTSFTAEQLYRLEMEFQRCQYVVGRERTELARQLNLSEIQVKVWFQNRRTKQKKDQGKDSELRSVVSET
# VAX1 (Homo sapiens, UniProt Q5SQQ9 86-172), sequence (Q5SQQ9 86-172): as the sequence (Q5SQQ9 86-172 T142I) above, with I57T counted along it
# HOXB4 (Homo sapiens, UniProt P17483 148-234, V174I), sequence (P17483 148-234 V174I): as the sequence (P17483 148-234) above, with V27I counted along it
# VAX1 (Homo sapiens, UniProt Q5SQQ9 86-172, K157R), sequence (Q5SQQ9 86-172 K157R): as the sequence (Q5SQQ9 86-172 T142I) above, with I57T, K72R counted along it
# CRX (Homo sapiens, UniProt O43186 26-111), sequence (O43186 26-111): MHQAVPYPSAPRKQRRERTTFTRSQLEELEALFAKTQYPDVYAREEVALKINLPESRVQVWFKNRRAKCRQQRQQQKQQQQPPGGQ
# SHOX (Homo sapiens, UniProt O15266 103-189), sequence (O15266 103-189): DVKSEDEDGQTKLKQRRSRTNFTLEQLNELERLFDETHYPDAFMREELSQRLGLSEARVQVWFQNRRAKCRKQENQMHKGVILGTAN
# HOXA4 (Homo sapiens, UniProt Q00056 201-287, R217L), sequence (Q00056 201-287 R217L): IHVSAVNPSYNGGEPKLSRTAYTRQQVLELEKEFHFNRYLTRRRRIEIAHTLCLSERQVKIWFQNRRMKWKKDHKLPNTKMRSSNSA
# HOXA2 (Homo sapiens, UniProt O43364 129-215, R185K), sequence (O43364 129-215 R185K): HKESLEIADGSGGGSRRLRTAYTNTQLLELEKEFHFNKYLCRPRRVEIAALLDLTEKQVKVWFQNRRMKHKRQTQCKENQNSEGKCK
# HOXA4 (Homo sapiens, UniProt Q00056 201-287, W262R), sequence (Q00056 201-287 W262R): as the sequence (Q00056 201-287 R217L) above, with L17R, W62R counted along it
# CRX (Homo sapiens, UniProt O43186 26-111, E42D), sequence (O43186 26-111 E42D): as the sequence (O43186 26-111) above, with E17D counted along it
# CRX (Homo sapiens, UniProt O43186 26-111, R41L), sequence (O43186 26-111 R41L): as the sequence (O43186 26-111) above, with R16L counted along it
# ALX1 (Homo sapiens, UniProt Q15699 118-204, L144R), sequence (Q15699 118-204 L144R): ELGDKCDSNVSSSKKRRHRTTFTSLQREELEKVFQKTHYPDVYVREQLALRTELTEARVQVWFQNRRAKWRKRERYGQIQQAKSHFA
# ALX1 (Homo sapiens, UniProt Q15699 118-204, L144V), sequence (Q15699 118-204 L144V): as the sequence (Q15699 118-204 L144R) above, with R27V counted along it
# ALX1 (Homo sapiens, UniProt Q15699 118-204), sequence (Q15699 118-204): as the sequence (Q15699 118-204 L144R) above, with R27L counted along it
# HOXA2 (Homo sapiens, UniProt O43364 129-215), sequence (O43364 129-215): as the sequence (O43364 129-215 R185K) above, with K57R counted along it
# HOXA4 (Homo sapiens, UniProt Q00056 201-287, W262F), sequence (Q00056 201-287 W262F): as the sequence (Q00056 201-287 R217L) above, with L17R, W62F counted along it
# HOXA2 (Homo sapiens, UniProt O43364 129-215, R185T), sequence (O43364 129-215 R185T): as the sequence (O43364 129-215 R185K) above, with K57T counted along it
# HOXA4 (Homo sapiens, UniProt Q00056 201-287), sequence (Q00056 201-287): as the sequence (Q00056 201-287 R217L) above, with L17R counted along it
# HOXA2 (Homo sapiens, UniProt O43364 129-215, Y150S), sequence (O43364 129-215 Y150S): as the sequence (O43364 129-215 R185K) above, with Y22S, K57R counted along it
# SHOX (Homo sapiens, UniProt O15266 103-189, R173C), sequence (O15266 103-189 R173C): as the sequence (O15266 103-189) above, with R71C counted along it
sequence,measurement,setting,value
AATCATTA,binding signal,HOXB4 [1],"13.2 upbm affinity estimate (log intensity, higher = more binding, comparable within an allelic series)"
same,binding signal,CRX [2],"10.5 upbm affinity estimate (log intensity, higher = more binding, comparable within an allelic series)"
same,binding signal,HOXA4 [3],"10.7 upbm affinity estimate (log intensity, higher = more binding, comparable within an allelic series)"
same,binding signal,HOXA2 [4],"12.4 upbm affinity estimate (log intensity, higher = more binding, comparable within an allelic series)"
same,binding signal,HOXA4 [5],"12.3 upbm affinity estimate (log intensity, higher = more binding, comparable within an allelic series)"
same,binding signal,HOXB4 [6],"13.8 upbm affinity estimate (log intensity, higher = more binding, comparable within an allelic series)"
same,binding signal,CRX [7],"10.3 upbm affinity estimate (log intensity, higher = more binding, comparable within an allelic series)"
same,binding signal,HOXA2 [8],"13.2 upbm affinity estimate (log intensity, higher = more binding, comparable within an allelic series)"
same,binding signal,HOXA4 [9],"13.9 upbm affinity estimate (log intensity, higher = more binding, comparable within an allelic series)"
same,binding signal,VAX1 [10],"12.7 upbm affinity estimate (log intensity, higher = more binding, comparable within an allelic series)"
same,binding signal,VAX1 [11],"12.6 upbm affinity estimate (log intensity, higher = more binding, comparable within an allelic series)"
same,binding signal,HOXA2 [12],"10.8 upbm affinity estimate (log intensity, higher = more binding, comparable within an allelic series)"
same,binding signal,CRX [13],"9.82 upbm affinity estimate (log intensity, higher = more binding, comparable within an allelic series)"
same,binding signal,HOXA4 [14],"11.6 upbm affinity estimate (log intensity, higher = more binding, comparable within an allelic series)"
same,binding signal,HOXA2 [15],"12.1 upbm affinity estimate (log intensity, higher = more binding, comparable within an allelic series)"
same,binding signal,VAX1 [16],"12.4 upbm affinity estimate (log intensity, higher = more binding, comparable within an allelic series)"
CGCAGGCG,binding signal,HOXB4 [1],"7.74 upbm affinity estimate (log intensity, higher = more binding, comparable within an allelic series)"
same,binding signal,SHOX [17],"7.28 upbm affinity estimate (log intensity, higher = more binding, comparable within an allelic series)"
same,binding signal,HOXB4 [6],"7.65 upbm affinity estimate (log intensity, higher = more binding, comparable within an allelic series)"
same,binding signal,ALX1 [18],"6.44 upbm affinity estimate (log intensity, higher = more binding, comparable within an allelic series)"
same,binding signal,SHOX [19],"7.07 upbm affinity estimate (log intensity, higher = more binding, comparable within an allelic series)"
same,binding signal,ALX1 [20],"6.71 upbm affinity estimate (log intensity, higher = more binding, comparable within an allelic series)"
same,binding signal,ALX1 [21],"6.49 upbm affinity estimate (log intensity, higher = more binding, comparable within an allelic series)"
ATTGAACC,binding signal,HESX1 [22],"7.56 upbm affinity estimate (log intensity, higher = more binding, comparable within an allelic series)"
same,binding signal,HESX1 [23],"7.77 upbm affinity estimate (log intensity, higher = more binding, comparable within an allelic series)"
same,binding signal,HESX1 [24],"7.33 upbm affinity estimate (log intensity, higher = more binding, comparable within an allelic series)"
CATAATAC,binding signal,HESX1 [22],"7.93 upbm affinity estimate (log intensity, higher = more binding, comparable within an allelic series)"
same,binding signal,HESX1 [23],"8.07 upbm affinity estimate (log intensity, higher = more binding, comparable within an allelic series)"
same,binding signal,VAX1 [10],"10.4 upbm affinity estimate (log intensity, higher = more binding, comparable within an allelic series)"
same,binding signal,VAX1 [11],"10 upbm affinity estimate (log intensity, higher = more binding, comparable within an allelic series)"
same,binding signal,VAX1 [16],"10.1 upbm affinity estimate (log intensity, higher = more binding, comparable within an allelic series)"
GTCATAAC,binding signal,HESX1 [22],"7.26 upbm affinity estimate (log intensity, higher = more binding, comparable within an allelic series)"
same,binding signal,HESX1 [23],"7.28 upbm affinity estimate (log intensity, higher = more binding, comparable within an allelic series)"
same,binding signal,HESX1 [24],"7.2 upbm affinity estimate (log intensity, higher = more binding, comparable within an allelic series)"
CTCAATTC,binding signal,HESX1 [22],"7.54 upbm affinity estimate (log intensity, higher = more binding, comparable within an allelic series)"
same,binding signal,HESX1 [23],"7.59 upbm affinity estimate (log intensity, higher = more binding, comparable within an allelic series)"
same,binding signal,HESX1 [24],"7.26 upbm affinity estimate (log intensity, higher = more binding, comparable within an allelic series)"
